# According to PubChem BioAssay AID1022 (Emory University Molecular Libraries Screening Center, 2008):
# About 3,300 (1.5%) of roughly 220,000 compounds were called active. The sample holds actives, similar compounds and a random draw of the others, so the mix is not that of the screen.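 The calls were made as follows: active = compounds that cut the protein-peptide binding signal by more than 50% relative to plate controls in a single-dose test; inactive = the rest.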
# Biological target: Induced myeloid leukemia cell differentiation protein Mcl-1 (Homo sapiens) (UniProt Q07820)
# Sequence (Q07820 whole entry, looked up): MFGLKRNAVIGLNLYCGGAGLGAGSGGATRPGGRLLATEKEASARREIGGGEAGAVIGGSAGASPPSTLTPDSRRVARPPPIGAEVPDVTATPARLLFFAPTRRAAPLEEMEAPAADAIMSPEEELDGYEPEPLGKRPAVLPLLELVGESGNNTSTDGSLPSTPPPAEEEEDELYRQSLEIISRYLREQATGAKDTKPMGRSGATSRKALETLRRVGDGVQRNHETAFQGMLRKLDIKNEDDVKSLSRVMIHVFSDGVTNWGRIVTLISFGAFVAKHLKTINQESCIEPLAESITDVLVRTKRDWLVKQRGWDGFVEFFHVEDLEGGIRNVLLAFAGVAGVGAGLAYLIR
# Test: Mcl-1/Noxa binding inhibitors, primary screen, biochemical, TR-FRET, 1536-well (AID 1022);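 also: His-tagged Mcl-1 with rhodamine Noxa BH3 peptide and terbium anti-His antibody; 0% = Mcl-1 plus Noxa peptide wells and 100% = peptide-only wells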
# Conditions: TR-FRET Mcl-1/Noxa peptide binding, 2 h; at 21.7 µM; active compounds read high
row,Compound,inhibition
1,NC(=O)c1ccc(NC(=O)COC(=O)c2ccc([N+](=O)[O-])cc2)cc1,-10.3% (inactive)
2,NC(=O)[C@H]1CC2(CC(c3cccc(NC(=O)[C@H]4CCC(=O)N4)c3)=NO2)CN1C(=O)c1ccccc1C(=O)c1ccccc1 (stereo partly specified),3.36% (inactive)
3,CCN(CCNC(=O)C1=C(C)C(=O)OC12CCC(C)CC2)c1ccccc1 (stereo unspecified),-5.12% (inactive)
4,CCOC(=O)C1=NN(c2ccc(Cl)cc2)/C(=C/C2=NCCc3cc(OC)c(OC)cc32)S1,1.42% (inactive)
5,N#C/C(=C/c1ccc(-c2ccccc2[N+](=O)[O-])o1)C(=O)NCCN1CCCCC1,26.3% (inactive)
6,C=CCn1c2ccccc2c2nnc(SCc3[nH]c(=O)[nH]c3C(=O)CCCCC(=O)OCC)nc21,52.5% (active)
7,CC(NC(=S)Nc1ccccc1)C(c1cccs1)N1CCOCC1 (stereo unspecified),-2.6% (inactive)
8,CSc1ccc(NC(=O)/C=C/C(=O)O)cc1,14.6% (inactive)
9,Cn1c(SCC(=O)N2CCOCC2)nnc1-c1ccc2ncccc2c1,-9.25% (inactive)
10,O=C(O)CC1(CC(=O)Nc2cccc(C(F)(F)F)c2)CCCC1,-33.1% (inactive)
11,Cc1ccc(Nc2nc(Cl)c(C=O)s2)cc1,10.2% (inactive)
12,COc1ccc(Cc2nnc(NC(=O)Cc3cccs3)s2)cc1,101% (active)
13,CCCc1nc2c(c(=O)c3ccccc3n2C)c(=O)n1-c1cc(C)cc(C)c1,5.11% (inactive)
14,C=CCn1c(SCC(=O)CC(=O)OCC)nc2cc(C(=O)N3CCC(C(N)=O)CC3)ccc2c1=O,-5.71% (inactive)
15,COc1cc(OC)cc(C(=O)OCC(=O)Nc2ccc(F)cc2F)c1,2.79% (inactive)
16,O=C(COC(=O)C1CCCCC1)Nc1ccc([N+](=O)[O-])cc1,-0.21% (inactive)
17,O=S(=O)([N-]c1nc2ccccc2nc1-[n+]1ccc(Cc2ccccc2)cc1)c1ccc(Br)s1,15.5% (inactive)
18,COc1ccc(N2C(=O)C3C(C2=O)C(C(=O)c2ccccc2)N2CCCC32)cc1 (stereo unspecified),2.44% (inactive)
19,CCN(CC)C(=O)C(=O)Nc1cccc(Br)c1,-12.2% (inactive)
20,Cc1cccc(N(CC(=O)N=Nc2c(O)[nH]c3ccccc23)S(C)(=O)=O)c1C,9.08% (inactive)
21,Nc1ccc(-c2sc(N)nc2-c2ccccc2)cc1,26.2% (inactive)

row,Compound,inhibition
1,Cn1cccc1/C=C1\SC(=S)N(NC(=O)c2ccc(Cl)cc2)C1=O,18.5% (inactive)
2,OCC1(Cc2ccccc2C(F)(F)F)CCN(Cc2ccncc2)CC1,13.3% (inactive)
3,Clc1ccccc1CSc1nnc(-c2ccco2)c(-c2ccco2)n1,109% (active)
4,O=C(NNC(=S)Nc1ccccc1)c1cccc(S(=O)(=O)N2CCOCC2)c1,1.14% (inactive)
5,N#CCC(=O)N/N=C/c1cn(Cc2ccc3ccccc3c2)c2ccccc12,27.9% (inactive)
6,O=C(Nc1ccc(Cl)cc1)N1CCc2[nH]c3ccccc3c2C1,104% (active)
7,Cc1ccc(CN(C)CC(=O)Nc2cccc([N+](=O)[O-])c2)o1,-9.25% (inactive)
8,COc1ccc(C(=O)O/N=C(\N)Cc2ccc(Cl)cc2Cl)cc1OC,6.09% (inactive)
9,O=C1CCCCC1C(=O)c1ccccc1 (stereo unspecified),95% (active)
10,CC(C)OP(=O)(OC(C)C)C(Nc1ccccc1)c1cccc([N+](=O)[O-])c1 (stereo unspecified),6.5% (inactive)
11,CCCCN1C(=O)/C(=C/C=C2/C=Cc3ccccc3N2CC)SC1=S,25.9% (inactive)
12,CCOC(=O)N1CCN(C(c2cccnc2)c2ccc3cccnc3c2O)CC1 (stereo unspecified),61.5% (active)
13,O=C(NC1CC1)c1ccc2c(c1)NC(=O)c1ccccc1S2,-14.5% (inactive)
14,Oc1c(Cl)cc(Cl)c(Cl)c1Cc1c(O)c(Cl)cc(Cl)c1Cl,104% (active)
15,O=C(c1ccco1)N1CCN(CCOc2ccccc2)CC1,10.5% (inactive)
16,COc1ccc(C(=O)OCC(=O)c2ccc(C)c(S(=O)(=O)N3CCOCC3)c2)cc1OC,-9.99% (inactive)
17,Clc1ccc2nc(-c3ccccc3)nc(C(Cl)Cl)c2c1,-22.1% (inactive)
18,CCc1nnc(NC(=O)Cc2cccs2)s1,32.4% (inactive)
19,COc1cccc(OC)c1CN(C)C(=O)c1cnccc1C(F)(F)F,-21.5% (inactive)
20,CN(C(=O)Nc1ccc(Cl)cc1)n1cnc2ccccc2c1=O,-0.02% (inactive)
21,O=C(O)/C=C/C(=O)NNc1ccc([N+](=O)[O-])cc1,54.4% (active)

row,Compound,inhibition
1,Cc1c(C)c(C)c2[nH]c(=S)[nH]c2c1C,2.53% (inactive)
2,O=C1CCCC(O)=C1N=Nc1ccc2ncsc2c1,62.8% (active)
3,O=C(O)COCC(=O)NCc1csc2ccc(Cl)cc12,11.9% (inactive)
4,c1ccc2sc(NN=C3CCCC3)nc2c1,5.28% (inactive)
5,COC(=O)c1scc(C)c1NC(=O)CSc1ccc(Cl)cc1,2.67% (inactive)
6,C=CCn1c(CSc2nc3ccccc3s2)nnc1SCC(=O)NCc1ccco1,51.2% (active)
7,O=c1oc(-c2ccccc2NS(=O)(=O)c2ccc(Cl)cc2)nc2ccccc12,-43.7% (inactive)
8,Cc1ccc(C(=O)Cn2cc([N+](=O)[O-])nc2C)cc1,-26.9% (inactive)
9,CN(C)c1cc(-c2ccc(F)cc2)oc(=O)c1Cl,11.2% (inactive)
10,CN(C)S(=O)(=O)c1cccc(-c2nn(-c3ccccc3)cc2/C=C2\SC(=S)N(CC(=O)O)C2=O)c1,74.1% (active)
11,CN1CCN(C2=NCCO2)CC1,3.88% (inactive)
12,CCOc1ccc(-c2n[nH]c(=S)n2/N=C/c2cc3c(cc2[N+](=O)[O-])OCO3)cc1,48.5% (inactive)
13,COC(=O)c1cccc(NS(C)(=O)=O)c1,-15.1% (inactive)
14,Cc1nn(CC(=O)Nc2ccc(C#N)cc2)c(C)c1[N+](=O)[O-],-6.04% (inactive)
15,CC(C)C(NC(=O)c1ccc(Cl)cc1)C(=O)O (stereo unspecified),1.56% (inactive)
16,Cc1ccc(Cn2c(C)nc3c(c2=O)c2nc4ccccc4nc2n3Cc2ccco2)cc1,63.1% (active)
17,Cc1ccc(OCC(=O)c2cc(C)n(Cc3ccco3)c2C)c([N+](=O)[O-])n1,8.57% (inactive)
18,O=C(O)c1ccc(NC(=O)c2cn(-c3ccccc3)nc2-c2ccc(Cl)cc2)cc1,17.5% (inactive)
19,Brc1ccc2c(c1)[C@H]1OCC[C@H]1[C@@H](c1cccs1)N2,-3.81% (inactive)
